From the supplement of paper PMC7393113
Where a name gives a salt, the structure may show the parent alone. ± gives the standard deviation of the averaged measurements.

Tested on: iBMDM (immortalised mouse bone-marrow-derived macrophages), LPS-stimulated
Assay: mitochondrial superoxide (MitoSOX fluorescence) fold increase over unstimulated control; higher = more LPS-induced mitochondrial ROS (less inhibition)
Conditions: inhibitor concentration: 500 nM, LPS: 100 ng/ml
Procedure, shortened: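 Mitochondrial superoxide was expressed as fold induction over untreated macrophages. Immortalised mouse bone-marrow-derived macrophages were pretreated with kinase inhibitors (500 nM) for 30 min, loaded with 1 μM MitoSox for 10 min and stimulated with LPS (100 ng/ml). MitoSox fluorescence (excitation 510 nm, emission 580 nm) was read hourly over 4 h, and the three replicates were averaged.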

SMILES | mitochondrial superoxide (time after LPS: 1 h) | mitochondrial superoxide (time after LPS: 2 h) | mitochondrial superoxide (time after LPS: 4 h)
CN1CCN(S(=O)(=O)c2ccc(-c3cnc(N)c(C(=O)Nc4cccnc4)n3)cc2)CC1 | 1.34 ± 0.053 | 1.46 ± 0.031 | 1.63 ± 0.03
C[C@@H](Oc1cc(-c2cnn(C3CCNCC3)c2)cnc1N)c1c(Cl)ccc(F)c1Cl | 1.39 ± 0.038 | 1.5 ± 0.052 | 1.64 ± 0.079
O=C(NC(NC(=S)Nc1ccc(F)c([N+](=O)[O-])c1)C(Cl)(Cl)Cl)C(c1ccccc1)c1ccccc1 (stereo not drawn) | 1.13 ± 0.029 | 1.25 ± 0.031 | 1.37 ± 0.015
O=C(Nc1ccc(-c2ccnc(Nc3ccc(N4CCOCC4)cc3)n2)cc1)C1CCCN1 (stereo not drawn) | 1.21 ± 0.058 | 1.232 ± 0.011 | 1.3 ± 0.068
Cn1cc(-c2cnn3c(N)c(Br)c([C@@H]4CCCNC4)nc23)cn1 | 1.12 ± 0.091 | 1.4 ± 0.22 | 1.54 ± 0.11
C[C@@H]1COC(Nc2ccc3ncnc(Nc4ccc(OCc5nccs5)c(Cl)c4)c3c2)=N1 [Varlitinib] | 1.3 ± 0.019 | 1.39 ± 0.09 | 1.69 ± 0.08
CCC(=O)N1CCN(c2ccc(-n3c(=O)ccc4cnc5ccc(-c6cnc7ccccc7c6)cc5c43)cc2C(F)(F)F)CC1 [Torin 1] | 1.14 ± 0.024 | 1.24 ± 0.033 | 1.35 ± 0.044
CNC(=O)Nc1ccc(-c2nc(N3CC4CCC(C3)O4)c3cnn(C4CCC5(CC4)OCCO5)c3n2)cc1 | 1.26 ± 0.075 | 1.45 ± 0.028 | 1.58 ± 0.024
Cc1cn(-c2cc(NC(=O)c3ccc(C)c(Nc4nccc(-c5cccnc5)n4)c3)cc(C(F)(F)F)c2)cn1 [Nilotinib (AMN-107)] | 1.45 ± 0.049 | 1.53 ± 0.07 | 1.65 ± 0.1
OCCn1cc(-c2ccc3c(c2)CC/C3=N\O)c(-c2ccncc2)n1 | 1.36 ± 0.044 | 1.45 ± 0.064 | 1.49 ± 0.02
O=C(Cc1ccc(-c2ccc(OCCN3CCOCC3)cc2)cn1)NCc1ccccc1 | 1.31 ± 0.1 | 1.4 ± 0.1 | 1.61 ± 0.11
O=C1NC(=O)/C(=C/c2ccc(-c3ccc(F)cc3O)o2)S1 | 1.4 ± 0.16 | 1.54 ± 0.25 | 1.78 ± 0.2
CN(C)C/C=C/C(=O)Nc1cc2c(Nc3ccc(F)c(Cl)c3)ncnc2cc1O[C@H]1CCOC1 [Afatinib (BIBW2992)] | 1.54 ± 0.068 | 1.6 ± 0.047 | 1.77 ± 0.11
CCc1cncnc1N1CCN(Cc2nc3ccc(C(F)(F)F)cc3[nH]2)CC1 | 1.12 ± 0.073 | 1.23 ± 0.037 | 1.34 ± 0.1
CCN(CC)CCNC(=O)c1c(C)[nH]c(/C=C2\C(=O)Nc3ccc(F)cc32)c1C [Sunitinib Malate] | 1.61 ± 0.057 | 1.73 ± 0.072 | 1.7 ± 0.099
O=C(Nc1cc(C(F)(F)F)cc(C(F)(F)F)c1)c1cc(Cl)ccc1O | 0.988 ± 0.04 | 1.04 ± 0.033 | 1.01 ± 0.054
CCOc1ccn(-c2ccc(F)cc2)c(=O)c1C(=O)Nc1ccc(Oc2ccnc(N)c2Cl)c(F)c1 | 1.25 ± 0.045 | 1.28 ± 0.084 | 1.28 ± 0.017
Cc1cc(C)nc(NS(=O)(=O)c2ccc(NC(=S)NC(=O)COc3ccc(Br)cc3Cl)cc2)n1 | 1.42 ± 0.087 | 1.45 ± 0.1 | 1.61 ± 0.055
O=C(c1cccc(Cl)c1F)N1CCN(Cc2cccc(Nc3nccs3)n2)CC1 | 1.15 ± 0.018 | 1.22 ± 0.048 | 1.37 ± 0.053

SMILES | mitochondrial superoxide (time after LPS: 1 h) | mitochondrial superoxide (time after LPS: 2 h) | mitochondrial superoxide (time after LPS: 4 h)
CC1(COc2ccc3c(c2)ncn3-c2ccc3cccc(N4CCC(N)CC4)c3n2)COC1 | 1.04 ± 0.1 | 1.42 ± 0.11 | 1.66 ± 0.13
Nc1nc(N)c(N=O)c(OCC2CCCCC2)n1 | 1.17 ± 0.03 | 1.25 ± 0.017 | 1.37 ± 0.074
Cn1c(Nc2ccc(C(F)(F)F)cc2)nc2cc(Oc3ccnc(-c4ncc(C(F)(F)F)[nH]4)c3)ccc21 | 1.13 ± 0.08 | 1.2 ± 0.097 | 1.33 ± 0.066
COc1cc2nccc(Oc3ccc(NC(=O)NC4CC4)c(Cl)c3)c2cc1C(N)=O [Lenvatinib (E7080)] | 1.45 ± 0.042 | 1.71 ± 0.053 | 1.73 ± 0.15
CO[C@H]1C[C@@H]2CC[C@@H](C)[C@@](O)(O2)C(=O)C(=O)N2CCCC[C@H]2C(=O)O[C@H]([C@H](C)C[C@@H]2CC[C@@H](O)[C@H](OC)C2)CC(=O)[C@H](C)/C=C(\C)[C@@H](O)[C@@H](OC)C(=O)[C@H](C)C[C@H](C)/C=C/C=C/C=C/1C [Rapamycin (Sirolimus)] | 1.7 ± 0.07 | 1.7 ± 0.094 | 1.7 ± 0.033
CCc1cc(Nc2nccc(-c3c(-c4ccc(OC)c(C(=O)Nc5c(F)cccc5F)c4)nc4ccccn34)n2)c(OC)cc1N1CCC(N2CCN(S(C)(=O)=O)CC2)CC1 | 1.3 ± 0.016 | 1.4 ± 0.079 | 1.5 ± 0.03
COc1cc2ncnc(Nc3ccc(O)c(Br)c3)c2cc1OC | 1.04 ± 0.047 | 1.04 ± 0.082 | 1.07 ± 0.12
CS(=O)(=O)c1cccc(CNc2nc(Nc3ccc4c(c3)CCC(=O)N4)ncc2C(F)(F)F)c1 | 1.2 ± 0.044 | 1.24 ± 0.056 | 1.3 ± 0.014
CC(=O)Nc1cccc(-n2c(=O)n(C3CC3)c(=O)c3c(Nc4ccc(I)cc4F)n(C)c(=O)c(C)c32)c1 | 1.34 ± 0.11 | 1.44 ± 0.066 | 1.62 ± 0.083
O=C(NC1CCNCC1)c1n[nH]cc1NC(=O)c1c(Cl)cccc1Cl | 1.13 ± 0.061 | 1.15 ± 0.041 | 1.3 ± 0.018
O=C(NOC[C@H](O)CO)c1ccc(F)c(F)c1Nc1ccc(I)cc1F | 1.589 ± 0.0074 | 1.64 ± 0.044 | 1.71 ± 0.083
Cn1c(=O)n(-c2ccc(C(C)(C)C#N)cc2)c2c3cc(-c4cnc5ccccc5c4)ccc3ncc21 [BEZ235 (NVP-BEZ235, Dactolisib)] | 1.47 ± 0.087 | 1.47 ± 0.084 | 1.61 ± 0.076
CNC(=O)c1ccc(C)c(-n2c(C)cc(OCc3ccc(F)cc3F)c(Br)c2=O)c1 | 1.33 ± 0.056 | 1.48 ± 0.059 | 1.6 ± 0.016
C[C@@H](N)[C@H]1CC[C@H](C(=O)Nc2ccncc2)CC1 | 1.56 ± 0.061 | 1.67 ± 0.11 | 1.71 ± 0.065
CCc1nc(-c2cccc(C)c2)c(-c2ccnc(NC(=O)c3ccccc3)c2)s1 | 1.17 ± 0.028 | 1.17 ± 0.022 | 1.18 ± 0.04
CNC(=O)c1cc(COc2nnc(Nc3ccc(Cl)cc3)c3ccoc23)ccn1 [Telatinib] | 1.23 ± 0.036 | 1.33 ± 0.051 | 1.38 ± 0.11
CN(C)C1CCN(C(=O)c2ccc(NC(=O)Nc3ccc(-c4nc(N5CCOCC5)nc(N5CCOCC5)n4)cc3)cc2)CC1 | 1.1 ± 0.061 | 1.29 ± 0.014 | 1.58 ± 0.095
COc1cc2nccc(Oc3ccc(NC(=O)C4(C(=O)Nc5ccc(F)cc5)CC4)cc3)c2cc1OC | 1.41 ± 0.041 | 1.43 ± 0.017 | 1.51 ± 0.029
COc1ccc(-c2nc(N3CCOCC3)c3sc(CN(C)c4ncc(C(=O)NO)cn4)cc3n2)cn1 | 1.31 ± 0.095 | 1.52 ± 0.1 | 1.77 ± 0.17

SMILES | mitochondrial superoxide (time after LPS: 1 h) | mitochondrial superoxide (time after LPS: 2 h) | mitochondrial superoxide (time after LPS: 4 h)
Cc1cc(Nc2ncc(Cl)c(Nc3ccccc3S(=O)(=O)C(C)C)n2)c(OC(C)C)cc1C1CCNCC1 | 1.2 ± 0.013 | 1.32 ± 0.033 | 1.39 ± 0.024
O=c1ncn2nc(Sc3ccc(F)cc3F)ccc2c1-c1c(Cl)cccc1Cl | 1.16 ± 0.045 | 1.21 ± 0.014 | 1.28 ± 0.037
CCn1c(N)c(C(=O)NC)c(=O)c2ccc(C#CC(C)(O)COC)nc21 (stereo not drawn) | 1.11 ± 0.027 | 1.22 ± 0.042 | 1.33 ± 0.051
C#Cc1cccc(Nc2ncnc3cc(OCCOC)c(OCCOC)cc23)c1 [Erlotinib HCl (OSI-744)] | 1.62 ± 0.033 | 1.66 ± 0.076 | 1.76 ± 0.048
O=c1sn(-c2cccc3ccccc23)c(=O)n1Cc1ccccc1 [Tideglusib] | 1.14 ± 0.068 | 1.17 ± 0.049 | 1.29 ± 0.062
CN1CCN(c2ccc3nc(-c4c(N)c5c(F)cccc5[nH]c4=O)[nH]c3c2)CC1 [Dovitinib (TKI-258, CHIR-258)] | 1.62 ± 0.087 | 1.7 ± 0.026 | 1.91 ± 0.073
Cc1ccc(C(=O)Nc2ccc(CN3CCN(C)CC3)c(C(F)(F)F)c2)cc1C#Cc1cnc2[nH]ncc2c1 | 1.42 ± 0.049 | 1.53 ± 0.032 | 1.75 ± 0.062
COc1ccc(COc2cc3oc(=O)c4cc(C(C)O)ccc4c3cc2OC)cc1 (stereo not drawn) [Palomid 529 (P529)] | 1.1 ± 0.049 | 1.25 ± 0.08 | 1.41 ± 0.05
CN(C)c1ccc(-c2nc3ncc(Cl)c(N4CCN(CC(=O)Nc5nccs5)CC4)c3[nH]2)cc1 | 1.21 ± 0.037 | 1.278 ± 0.0079 | 1.35 ± 0.039
CO[C@H]1C[C@@H]2CC[C@@H](C)[C@@](O)(O2)C(=O)C(=O)N2CCCC[C@H]2C(=O)O[C@H]([C@H](C)C[C@@H]2CC[C@@H](OP(C)(C)=O)[C@H](OC)C2)CC(=O)[C@H](C)/C=C(\C)[C@@H](O)[C@@H](OC)C(=O)[C@H](C)C[C@H](C)/C=C/C=C/C=C/1C [Ridaforolimus (Deforolimus, MK-8669)] | 1.55 ± 0.087 | 1.592 ± 0.0072 | 1.78 ± 0.04
COc1cc(N2CCC(N(C)C)CC2)ccc1Nc1ncc(Cl)c(Nc2ccccc2P(C)(C)=O)n1 | 1.15 ± 0.031 | 1.27 ± 0.11 | 1.33 ± 0.076
O=C(O)[C@]1(Cc2cccc(Nc3nccs3)n2)CC[C@@H](Oc2cccc(Cl)c2F)CC1 | 1.22 ± 0.027 | 1.39 ± 0.086 | 1.51 ± 0.044
C=CC(=O)Nc1ccc2ncnc(Nc3ccc(OCc4cccc(F)c4)c(Cl)c3)c2c1 | 1.18 ± 0.017 | 1.204 ± 0.0092 | 1.42 ± 0.13
Cc1ncc(-c2ccnc(Nc3ccc(S(C)(=O)=O)cc3)n2)n1C(C)C | 1.36 ± 0.052 | 1.46 ± 0.063 | 1.6 ± 0.11
Cn1cc(-c2[nH]c3cc(NC(=O)[C@H](N)C4CCCCC4)cc4c3c2C=NNC4=O)cn1 | 1.15 ± 0.062 | 1.15 ± 0.043 | 1.27 ± 0.029
Cn1cnc2c(F)c(Nc3ccc(Br)cc3F)c(C(=O)NOCCO)cc21 | 1.13 ± 0.046 | 1.26 ± 0.038 | 1.29 ± 0.028
Cc1c(Cn2c(C)nc3c(C(=O)O)cc(N4CCOCC4)cc32)cccc1C(F)(F)F | 1.394 ± 0.013 | 1.502 ± 0.0056 | 1.61 ± 0.048
Clc1ccc(C2(c3ccc(-c4cn[nH]c4)cc3)CCNCC2)cc1 | 1.16 ± 0.065 | 1.21 ± 0.061 | 1.25 ± 0.042
